Screening data from PubChem.
MCF10A rereplic: DNA re-replication induction in MCF 10a cells; MCF 10A DNA re-replication, Hoechst nuclear intensity, 48 h; Potency, µM (doses to about 46.1 µM), actives largely listed as activators; 350,000 compounds, 2.9% hits; further: nearly all actives have a fitted effect of over 50% in size
p53 reactivation: mutant p53 re-activation in reporter cells | H1299 p53-A138V BP100-luciferase reporter, luminescence, 24 h | Potency, µM (doses to about 92.2 µM), hits mostly activators | 320,000 compounds, 0.063% hits | AID 504706; further: nearly all actives have a fitted effect of over 45% in size
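H1299 (p53-null), stable ts p53-A138V + BP100-Luc; 1000 cells/well, Opti-MEM/10% FBS; cpd 4 pt, 1:5; 24 h, 37 deg C, 5% CO2; detection reagent 10 min RT; luminescence.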
ELG1 repair inh: inhibitors of ELG1-dependent DNA repair in HEK293T cells. Potency, µM (highest dose often 46.1 µM), actives largely listed as inhibitors. 330,000 compounds, 2.3% hits. AID 504467. HEK293T ELG1-luciferase reporter, luminescence, 16 h; DNA damage induced by 5-fluorouridine; further: nearly all actives have a fitted effect of over 55% in size
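Cells (2,000 per well) received 5-fluorouridine plus test compound or DMSO and were incubated 16 hr at 37 °C, 5% CO2. Luciferase activity was read by luminescence 30 min after ONE-Glo addition; signal suppression marked inhibition of damage-induced ELG1 function.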
ELG1 genotoxic: inducers of genotoxicity in HEK293T ELG1-luciferase cells; Potency, µM (titrated, usually from 46 µM), usual class: activators; HEK293T ELG1-luciferase reporter, luminescence, 16 h; 330,000 compounds, 1.3% hits; further: nearly all actives have a fitted effect of over 60% in size
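DMSO vehicle served as control against compound-treated ELG1-luciferase HEK293T cells; exposure lasted 16 hr at 37 °C and 5% CO2, followed by ONE-Glo luminescence detection after 30 min.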
SW480 rereplic: DNA re-replication induction in SW480 cells. SW480 DNA re-replication, Hoechst DNA content imaging, 48 h. Potency, µM (doses to about 46.1 µM), most hits filed as activators. 340,000 compounds, 1.8% hits; further: nearly all actives have a fitted effect of over 55% in size
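Compounds, transferred as 23 nL by pin tool, were incubated with cells for 48 hr; DNA content per nucleus was then quantified by Hoechst staining and fluorescence plate imaging.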
AT treatment: potential ataxia-telangiectasia treatments restoring KAP-1 phosphorylation | Potency, µM (top dose mostly 57.5 µM), most hits filed as activators | 320,000 compounds, 0.19% hits | F2112 A-T fibroblasts, KAP-1 phosphorylation AlphaLISA; neocarzinostatin DNA damage 30 min before lysis; further: nearly all actives have a fitted effect of over 45% in size
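hTERT-immortalized A-T patient fibroblasts (F2112), 500 cells/well in OPTI-MEM, 1% FBS, got compounds for 60 min, then NCS for 30 min at 37C. Lysates were then assayed for phospho-KAP-1 by AlphaLISA (anti-pKAP1 donor, anti-KAP1 acceptor beads), 6 hr at 25C.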
Each line names hits and unclear results; the compound was inactive in the other large screens. Compounds with a hit are over-represented: about 7.1% of the library has one in this group of screens. The call rests on the fitted dose curve; in most records, active means well fitted curve in the direction sought with a large enough effect; inconclusive means small, poorly fitted or top-dose-only effect, or another doubt; inactive means no such curve, though single readings can be large; an effect the other way counts as inactive or inconclusive.

Cc1ccc(NC(=O)CN2CCc3cc4c(cc3C2C)OCCCO4)cc1 (stereo unspecified)	ELG1 repair inh 18µM, SW480 rereplic inconclusive
COc1ccc(S(=O)(=O)NCCCn2ccnc2)cc1Cl	none (no result: p53 reactivation)
O=C(/C=C\Nc1ccc2c(c1)OCO2)c1cccs1	ELG1 repair inh inconclusive, ELG1 genotoxic 1µM
COc1cc(OC)nc(-n2ncc(Br)c(Br)c2=O)n1	MCF10A rereplic 4.6µM, ELG1 repair inh 4.6µM
O=C(/C=C/c1ccc(Cl)cc1)NC(=S)Nc1ccccc1C(=O)O	MCF10A rereplic inconclusive, SW480 rereplic 16µM
CN(C)c1ccc(C(C(=O)NCC2CCCO2)N(Cc2ccccc2)C(=O)c2snc(C(N)=O)c2N)cc1 (stereo unspecified)	ELG1 repair inh 12µM
Cc1c(NC(=O)Nc2ccc(Cl)cc2)c(=O)n(-c2ccccc2)n1C	none
CCCc1nnc(NC(=O)c2cccc(OC)c2)s1	ELG1 repair inh inconclusive, ELG1 genotoxic inconclusive
Cc1ccn2cc(C(=O)Nc3ccccc3N3CCOCC3)nc2c1	none
CC(=O)Nc1cccc(C(=O)N/N=C/c2ccccc2F)c1	ELG1 repair inh inconclusive, ELG1 genotoxic 7.3µM
COc1cc2c(cc1NC(=O)/C=C/c1cc(OC)c(OC)c(OC)c1)oc1ccccc12	ELG1 repair inh 5.8µM
Cc1cc(S(=O)(=O)NCc2cccs2)ccc1-n1cnnn1	none
Cc1ccc(CCNC(=O)C2CCN(S(=O)(=O)N3CCOCC3)CC2)cc1	none
COc1ccc(NC(=O)/C=C/c2ccc(OC(F)F)cc2)cn1	MCF10A rereplic 20.6µM, ELG1 repair inh inconclusive, SW480 rereplic inconclusive
O=C(NC1CCCCC1)c1sc(N2CCOCC2)nc1-c1ccccc1	MCF10A rereplic 5.8µM
COc1ccc2c(c1C)CCC(C)(C#N)C2=O (stereo unspecified)	none (no result: p53 reactivation, ELG1 repair inh, ELG1 genotoxic, AT treatment)
COc1cc(NC(=O)CSc2nc3c(c(=O)n(C)c(=O)n3C)n2C)cc(OC)c1	none
CS(=O)(=O)N1CCC(C(=O)Nc2cccc(Br)c2)CC1	SW480 rereplic inconclusive
Cc1ccsc1C(=O)OCc1csc(-c2ccccc2)n1	p53 reactivation inconclusive, ELG1 repair inh inconclusive, ELG1 genotoxic 7.3µM
Cn1cccc1C(=O)NNC(=O)COc1ccccc1F	p53 reactivation inconclusive, ELG1 repair inh inconclusive, ELG1 genotoxic inconclusive
CC(C)(C)OC(=O)N1CCC(C(=O)Nc2cccc(C(=O)N3CCOCC3)c2)CC1	none
Nc1ncnc(Nc2ccccn2)c1[N+](=O)[O-]	MCF10A rereplic inconclusive, ELG1 repair inh inconclusive
Cn1c(=O)c2c(nc(Br)n2CC(=O)C23CC4CC(CC(C4)C2)C3)n(C)c1=O	ELG1 repair inh 15µM, SW480 rereplic inconclusive
Cc1cccc(-n2c(CCCN3C(=O)c4ccccc4C3=O)nc3ccccc3c2=O)n1	ELG1 genotoxic 23µM
Cc1cc(C)n2nc(CCc3ccccc3)nc2n1	ELG1 repair inh inconclusive
Cc1cc(C)c(C(=O)COC(=O)Cn2c(C)csc2=O)cc1C	none
COc1cc(Br)cc(Br)c1OCC(=O)N/N=C/c1c(C)n(C)n(-c2ccccc2)c1=O	none
COCc1c(C#N)c(NCc2cc(OC)c(OC)c(OC)c2)nc(C)c1[N+](=O)[O-]	MCF10A rereplic inconclusive, ELG1 repair inh 16µM
COc1cccc(NC(=O)CCc2c(C)nc3nc(CNC(=O)c4cccc(F)c4)nn3c2C)c1	none
CCc1cc2c(COC(=O)c3cc(S(=O)(=O)N4CCOCC4)ccc3F)cc(=O)oc2cc1O	MCF10A rereplic inconclusive, ELG1 repair inh inconclusive
COCCOC(=O)c1[nH]c2c(c1C)C(=O)CC(c1ccc(F)cc1)C2 (stereo unspecified)	MCF10A rereplic inconclusive, ELG1 repair inh inconclusive, SW480 rereplic inconclusive
COc1ccc(Nc2nc(CN3CCOCC3)nc3sc4c(c23)CCC(C)C4)cc1OC (stereo unspecified)	MCF10A rereplic inconclusive, ELG1 repair inh 6.5µM, SW480 rereplic inconclusive
COc1ccc(N(CC(=O)Nc2ccc3c(c2)OCO3)S(=O)(=O)c2ccccc2)c(OC)c1	ELG1 repair inh 15µM
O=C(Nc1ccc2c(c1)CCC2)c1ccccc1Br	p53 reactivation inconclusive, ELG1 repair inh inconclusive, ELG1 genotoxic 2.3µM
COc1cc(/C=N/NC(=O)c2cccc(N3CCCC3=O)c2)ccc1O	SW480 rereplic inconclusive
CCOc1ccc(S(=O)(=O)N2CCN=C2c2ccccc2)cc1	MCF10A rereplic 21µM, SW480 rereplic 7.3µM
CN1CCN(CC(O)COc2ccccc2)CC1 (stereo unspecified)	none
CNC(=S)N/N=C/c1c(C(=O)OC)cnn1-c1ccc(F)cc1F	ELG1 repair inh inconclusive
O=C(N/N=C/c1cc(Cl)c(O)c(Cl)c1)c1cc2c(ccc3ccccc32)o1	MCF10A rereplic inconclusive, SW480 rereplic 15µM
Cc1cc(Br)ccc1OCC(=O)N(Cc1nc(-c2ccccc2)no1)C(C)C	MCF10A rereplic 18µM, ELG1 repair inh inconclusive, SW480 rereplic inconclusive
CCOC(=O)/C(=C/c1ccc(N2CCC(c3ccccc3)=N2)cc1)C(C)=O	MCF10A rereplic inconclusive, p53 reactivation inconclusive, ELG1 repair inh inconclusive, ELG1 genotoxic 20.6µM, SW480 rereplic inconclusive, AT treatment inconclusive
COc1cc(/C=C/C(C)=NNc2ccccc2)ccc1O	MCF10A rereplic 16µM, SW480 rereplic inconclusive (no result: p53 reactivation, ELG1 repair inh, ELG1 genotoxic, AT treatment)
Cc1nnc2sc(-c3ccc(NC(=O)CSc4ccc(Cl)cc4)cc3)nn12	none
CCCCn1c(N)c(N(CCOC)C(=O)c2cc3c(s2)CCC3)c(=O)[nH]c1=O	none
CCCCN(C(=O)C(C)(C)Oc1ccc(Cl)cc1)c1c(N)n(CCC)c(=O)[nH]c1=O	none
Clc1ccccc1-c1nc2nc3ccccc3nc2n1-c1ccc2c(c1)OCO2	MCF10A rereplic inconclusive, ELG1 repair inh 15µM
Cc1ccccc1NC(=O)c1sc2nc3c(c(-c4ccco4)c2c1N)CCCC3	MCF10A rereplic inconclusive, ELG1 repair inh inconclusive, SW480 rereplic 16.4µM
O=C(/C=C/c1ccc2c(c1)S(=O)(=O)N(Cc1ccccc1)[C@H]2CC(=O)N1CCOCC1)N1CCOCC1	none
CCCn1nc(C(=O)NCC2COc3ccccc3O2)c2ccccc2c1=O (stereo unspecified)	ELG1 repair inh 21µM
COc1nc(N)nc2nc[nH]c12	MCF10A rereplic inconclusive (no result: p53 reactivation)
